# Hits are enriched below; roughly 1.1% of the tested compounds scored in any of these assays.
# SRC1 inh: SRC1 coactivator transcriptional activity inhibitors, primary screen, cell-based, luminescence. Nuclear receptor coactivator 1 (Homo sapiens), Q15788. HEK293 GAL4-SRC1 luciferase reporter. 360,000 tested, 0.12% active. inhibition, % at 3.6 µM;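 active = inhibition above the campaign mean plus 3 SD, with each screening campaign given its own cutoff, cut at about 60% in these data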;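 note: 0% = DMSO treated cells and 100% = gossypol at 36 µM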
# NCOA2 inhibitor: inhibition of GAL4-SRC2 driven luciferase reporter, primary screen, SRC2 inhibitor project, cell-based, luminescence | Nuclear receptor coactivator 2 (Homo sapiens), Q15596 | HEK293 GAL4-SRC2 luciferase reporter | inhibition, % at 9 µM | 370,000 tested, 0.17% active | AID 651957, 2012;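 active = inhibition above the mean inhibition of all tested compounds plus 3 SD, set per campaign, cut at about 52% in these data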;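 note: 0% = DMSO treated cells and 100% = cells given Gossypol at 36 µM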
# NR5A2 inv ag: LRH-1 (NR5A2) inverse agonists, primary screen, cell-based, luminescence, HEK293T, StAR-luciferase reporter | Nuclear receptor subfamily 5 group A member 2 (Homo sapiens), O00482 | LRH-1 transfected, 24 h | inhibition, % at 3.6 µM | 360,000 tested, 0.13% active;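 active = inhibition above the mean inhibition of all tested compounds plus 3 SD, cut at about 73% in these data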;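 note: 0% = DMSO wells and 100% = reporter-only cells lacking LRH-1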
# GalR3 antag: GalR3 antagonists in HEK293 cells, primary screen, cell-based, fluorescence readout | 360,000 tested, 0.44% active | Galanin receptor type 3 (Homo sapiens), O60755 | inhibition, % at 3 µM | AID 651719, 2012 | HEK293 GalR3-CNG cAMP membrane potential fluorescence; galR3 body fused to GalR1 C-terminus;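 active = inhibition above the screen-wide average plus 3 SD, cut at about 13% in these data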;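 note: forskolin and galanin both at EC90 stimulate the cells; cAMP rise reported by CNG channel membrane potential dye signal; 0% = forskolin plus galanin with DMSO and 100% = forskolin alone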
# COUP-TFII inh: NR2F2 transcriptional activity inhibitors, primary screen, cell-based, luciferase reporter, HEK293T, luminescence; COUP transcription factor 2 (Homo sapiens), P24468; HEK293T NGFI-A luciferase reporter; inhibition, % at 8.6 µM; 370,000 tested, 0.7% active; AID 686940, 2013;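 active = inhibition above a per-plate cutoff, mean inhibition of test wells between control levels plus 3 SD, cut at about 38% in these data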;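 note: cells cotransfected with COUP-TFII expression vector driving the NGFI-A reporter; 0% = median of COUP-TF2 test wells and 100% = reporter-only cells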
# Target sequence (P24468 whole entry, looked up): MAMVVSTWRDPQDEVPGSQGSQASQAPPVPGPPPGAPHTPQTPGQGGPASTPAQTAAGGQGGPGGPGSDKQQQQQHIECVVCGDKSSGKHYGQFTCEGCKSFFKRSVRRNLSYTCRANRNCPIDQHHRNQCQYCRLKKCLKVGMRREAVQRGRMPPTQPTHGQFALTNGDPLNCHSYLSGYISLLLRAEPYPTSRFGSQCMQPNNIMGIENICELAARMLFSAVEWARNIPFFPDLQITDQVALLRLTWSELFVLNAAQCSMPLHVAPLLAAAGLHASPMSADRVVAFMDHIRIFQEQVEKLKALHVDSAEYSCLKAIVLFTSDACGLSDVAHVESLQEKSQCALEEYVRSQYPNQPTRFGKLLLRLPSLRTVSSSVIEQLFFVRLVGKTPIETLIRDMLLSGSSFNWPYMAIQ
# NCOA3 inh: SRC3 coactivator transcriptional activity inhibitors, primary screen, cell-based, luminescence. Nuclear receptor coactivator 3 (Homo sapiens), Q9Y6Q9. HEK293 GAL4-SRC3 luciferase reporter. inhibition, % at 3.6 µM. 360,000 tested, 0.17% active. AID 588352, 2011;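 active = inhibition above a per-campaign cutoff, the mean of all compounds plus 3 SD, cut at about 60% in these data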;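 note: 0% = DMSO-treated cells and 100% = gossypol-treated cells at 36 µM; higher means less SRC3-driven luciferase light from the GAL4 reporter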
# Gal4-VP16 ctr: Gal4-VP16 luciferase reporter inhibitors, counter-screen for COUP-TFII antagonist project, cell-based, luminescence, HEK293; 2,500 tested, 25% active; inhibition, % at 8.5 µM; shares compounds with COUP-TFII inh; in the data active = inhibition above about 13%
# NR2F2 inh conf: NR2F2 transcriptional activity inhibitors, confirmation, cell-based, luciferase reporter, HEK293, triplicate. inhibition, % at 8.5 µM. 2,500 tested, 45% active. shares compounds with COUP-TFII inh. HEK293 NGFI-A luciferase reporter, luminescence. AID 687008, 2013;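 active = mean inhibition over three repeats above a set limit taken from the earlier primary screen, cut at about 38% in these data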;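 note: 100% = cells given the luciferase reporter alone without the COUP-TF2 vector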
# Numbers without * were called inactive; . = not tested or not shown.
SMILES,SRC1 inh,NCOA2 inhibitor,NR5A2 inv ag,GalR3 antag,COUP-TFII inh,NCOA3 inh,Gal4-VP16 ctr,NR2F2 inh conf
CC1(C)C2CC=C(/C=N/NC(=S)Nc3cccnc3)C1C2 (stereo not drawn),2,-9,1,-4,-2,18,.,.
CCOC(=O)[C@@]12CN(C(=O)OC(C)(C)C)CC=C1N(Cc1ccc(OC)cc1)C(=O)[C@H]2CC(=O)NCCc1ccccc1OC,.,-12,.,.,1,.,.,.
COc1ccc(C(=O)OCCN2CCN(C3CN(Cc4cn(Cc5cccc(C)c5)nn4)S(=O)(=O)C3)CC2)cc1OC (stereo not drawn),.,16,.,.,47*,.,-12,10
CC(/C=C1\SC(=O)N(CCCC(=O)O)C1=O)=C\c1ccccc1,26,93*,20,-2,92*,42,92*,100*
Clc1ccc(-c2c[n+]3c(n2-c2ccccc2)SCC3)cc1,-12,12,-10,-6,9,7,.,.
Cc1sc2cc3c(c(C(=O)c4ccccc4)[n+]2c1C)-c1cccc2cccc-3c12,.,-19,.,-1,60*,.,22*,55*
O=C(c1ccc(-c2ccccc2)cc1)c1ccccc1C(=O)N1CCOCC1,-6,15,-13,-4,-13,-5,.,.
Cc1ccc(S(=O)(=O)N(CCc2ccccc2)CC(=O)N2CCOCC2)cc1,.,-13,.,.,0,.,.,.
COCC(=O)N1[C@H](CO)[C@@H](c2ccc(-c3cccnc3)cc2)[C@H]1CN(C)S(=O)(=O)c1ccccc1[N+](=O)[O-],.,-6,.,.,-2,.,.,.
O=C(c1cccc(C(F)(F)F)c1)N1CC[C@H]2[C@H](CCCN2Cc2ccc(F)cc2)C1,.,3,.,.,4,.,.,.
COc1ccc(Cc2nc3ccc(C(=O)N4CCN(C)C(C)C4)cc3o2)cc1OC (stereo not drawn),19,26,29,1,49*,20,9,46*
CCOc1ccc(-c2cc(CCCC(=O)Nc3cccc(OC)c3)no2)cc1,5,55*,43,.,42*,0,2,16
CC(C)C(Sc1nc(-c2ccccc2)cc(-c2ccccc2)c1C#N)C(=O)O (stereo not drawn),-14,-14,6,-4,38*,-32,2,6
c1ccc(Nc2nc(NCc3ccco3)c3ccccc3n2)cc1,-51,30,-53,4,53*,-2,-14,26
Cc1ccc(C(=O)NNC(=O)CCCN2C(=O)/C(=C/c3ccccc3Cl)SC2=S)cc1,21,63*,11,0,47*,34,32*,33
CC(=O)Nc1ccc(-c2csc(Nc3cc(C)ccn3)n2)cc1,-18,-22,-40,-5,53*,-21,-79,-28
CCCCCCCCN1C(=O)[C@@H](CC(=O)NCc2cccs2)C[C@@]2(C(=O)OC)C1=C[C@H](COCc1ccccc1)O[C@@H]2C,.,16,.,.,2,.,.,.
Cc1ccc(C(=O)O/N=C(\N)c2ccccn2)cc1C,-34,42,-11,-4,50*,-11,-70,-1
Clc1ccc(OCCSCc2nc3ccccc3[nH]2)cc1,-7,24,14,-1,1,-8,.,.
CCN(CC)S(=O)(=O)c1ccc(NC(=O)Nc2cccc(C(F)(F)F)c2)cc1,9,49,19,1,75*,25,-7,7
CC1=CC2(C(Cc3ccccc3)N(CC3CC3)C(=NC(=O)c3ccccc3)N2C(=O)OCc2ccccc2)n2c(=O)n(-c3ccccc3)c(=O)n2C1 (stereo not drawn),.,-2,.,.,-9,.,.,.
O=C(Nc1ccc(Oc2ccccc2)cc1)c1ccc2sc([C@H]3C[C@H](O)[C@@H](CO)O3)nc2c1,32,28,38,2,74*,5,-22,46*
Cc1cc(C)n(CCNS(=O)(=O)c2ccc(C)c(C)c2)n1,4,-32,9,-8,3,0,.,.
COC(=O)c1ccc(/C=C2/SC(=S)N(CCCC(=O)Nc3ccccn3)C2=O)cc1,-4,4,4,3,10,13,.,.
O=C(NC1CC1c1ccccc1)N1CCC(c2nc3ccc(Cl)cc3[nH]2)CC1 (stereo not drawn),.,12,.,.,3,.,.,.
SMILES,SRC1 inh,NCOA2 inhibitor,NR5A2 inv ag,GalR3 antag,COUP-TFII inh,NCOA3 inh,Gal4-VP16 ctr,NR2F2 inh conf
COc1c(C(CC(C)C)OC(C)=O)ccc2c1C(=O)OCc1cc(C)cc(O)c1O2 (stereo not drawn),12,12,12,-1,49*,16,0,8
CCN(CC)S(=O)(=O)c1cccc(NC(=O)COC(=O)c2cc(C)oc2C)c1,-19,-13,13,-3,9,11,.,.
Cc1nn(-c2nc3ccccc3[nH]2)c(=O)c2ccccc12,74*,85*,73*,-1,97*,80*,68*,90*
COC(=O)c1ccccc1NS(C)(=O)=O,-1,8,20,-9,103*,10,-3,-6
COC(=O)[C@H](C(C)C)N1Cc2nnn(CC3CCCCC3)c2-c2cc(F)ccc2S1(=O)=O,.,-2,.,.,6,.,.,.
Cc1ccccc1NC(=O)c1cccc(S(=O)(=O)N2CCOCC2)c1,-33,23,-5,-10,-1,-3,.,.
N[C@@H](CO)c1nnc([C@H](Cc2ccc(O)cc2)NC(=O)C2CCNCC2)o1,-4,-2,-10,-2,-2,-5,.,.
Cc1ccc(-c2csc(N3CCN(CCCn4c(C(F)(F)F)nc5ccccc54)CC3)n2)cc1,-1,2,9,-1,6,-2,.,.
O=C(CNc1cccc(S(=O)(=O)N2CCCC2)c1)Nc1ccc(C(F)(F)F)cc1,-7,15,14,-5,40*,15,6,29
CCOc1ccc(CN2CCN(S(=O)(=O)c3ccc(NC(C)=O)cc3)CC2)cc1,-27,25,25,6,48*,20,-4,12
C/C(=N/NC(=O)CN(c1ccccc1)S(=O)(=O)c1ccccc1)c1ccccc1O,7,7,7,-1,41*,5,-8,3
COc1cc(/C=C2/CC/C(=C/c3ccc(O)c(OC)c3)C2=O)ccc1O,-7,6,-13,1,-19,-5,.,.
O[C@@H]1CN(Cc2ccc(-n3cccn3)cc2)CC[C@H]1N1CCN(c2ccccc2F)CC1,7,10,27,-3,49*,-9,9,36
CN(C)c1cc[n+](CC(=O)c2ccc(-c3ccccc3)cc2)cc1,35,-3,86*,-4,52*,57,12,48*
CC1=C(C(=O)OCc2ccc3c(c2)OCO3)C(c2ccc(Cl)cc2)NC(=O)N1 (stereo not drawn),75*,59*,62,-4,48*,65*,29*,37
